Experimental data published in PubChem BioAssay (NCI).
About 83,000 compounds went through this panel and 20% of them were active in at least one assay; those are over-represented in the sample as a whole.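 In brief: 96-well plates, 48 h treatment, single concentration, percent growth endpoint.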 Unmarked numbers belong to inactive results. Activity calls are given as the source filed them.

test system: NCI-H322M lung; experiment: NCI-60 one-dose screen, 48 h (100 = growth as untreated, 0 = no growth, -100 = all killed); details: 10 µM unless noted
Protocol: Growth inhibition of the NCI-H322M human Non-Small Cell Lung tumor cell line is measured as a screen for anti-cancer activity. Cells are grown in 96 well plates and exposed to the test compound for 48 hours. Compounds are tested at a single concentration, which is 10^-5 M for most compounds. The reported endpoint is percent growth (GI% or GIPRCNT), where numbers from 0 - 100% represent growth inhibition, and numbers from -100% - 0 represent cell death. For example, a value of 40 represents 60% growth inhibition. A value of 0 means no net growth occurred over the course of the experiment. A value of -40 indicates 40% of cells at the beginning of the experiment died by the end of the experiment. A value of -100 means all cells are dead at the end of the experiment.
NCI-60 Human Tumor Cell Lines Screen was performed using the standard one-dose NCI protocol, which is described in more detail at https://dtp.cancer.gov/discovery_development/nci-60/default.htm.
Compounds with GIPRCNT values below 10 were considered active. Activity score was based on GIPRCNT using the following formula: […]
Score is 0 for GIPRCNT values of 100 or above, 50 for GIPRCNT values of 0, and 100 for GIPRCNT values of -100.

SMILES | growth
CC1CN(S(=O)(=O)c2oc(-c3ccc(Cl)cc3)nc2C#N)CC(C)O1 (stereo not given) | 97.9%
CCOC(=O)C1=C(N)Oc2c(sc3c(F)cccc23)C1c1ccc(O)cc1 (stereo not given) | 67.5%
COc1cc2oc(-c3cccc(NC(=O)c4ccccc4)c3)cc(=O)c2c(OC)c1OC | 83.8%
Clc1ccc2c(c1)C(c1c[nH]c3ccccc13)(c1c[nH]c3ccccc13)CCO2 | 90.8%
CCC1=C[C@@H]2C[C@]3(C(=O)OC)c4[nH]c5ccccc5c4CC[N@+](CC(=O)Nc4cc5c(cc4OC)N(C)[C@H]4[C@@](O)(C(=O)OC)[C@H](OC(C)=O)[C@]6(CC)C=CCN7CC[C@]54[C@@H]76)(C2)[C@H]13 | 102%
Cc1ccc(C)n1-c1ccccc1-n1c(C)ccc1C | 99.9%
CC(C)c1ccc(C(=O)Nc2nc3ccc(O)c(CN(C)C)c3s2)cc1 | 81.9%
N#Cc1nc(-c2ccc(F)cc2)oc1S(=O)(=O)N1CCOCC1 | 102%
COC(CC(F)F)c1cn(S(=O)(=O)c2ccc(C)cc2)c2ccccc12 (stereo not given) | 27.8%
COc1cc(-c2cncn2-c2ccc(-c3nc4ccc(F)cc4s3)cc2)ccc1F | 103%
CCC(C(=O)[C@@H](C)[C@@H](O)[C@H](C)[C@@H]1O[C@@H]([C@@H](CC)C(=O)ONC(=O)c2ccccc2)CC[C@@H]1C)[C@H]1O[C@]2(C=CC(=O)[C@]3(CC[C@@](C)([C@H]4CC[C@](O)(CC)[C@H](C)O4)O3)O2)[C@H](C)C[C@@H]1C (stereo not given in full) | 37.4%
Cc1cccc(/C=C/c2c(C(=O)/C=C/c3ccccc3)c(C)nc3ccccc23)c1 | 9.28% (active)
Fc1ccc(CNc2c3ccccc3nc3ccccc23)c(F)c1 | 49.2%
CN(C)CCNC(=O)c1cc2c3cc(Cl)ccc3[nH]c2c2ncccc12 | 31.4%
Cn1c(=O)c2nc(/C=C/c3ccccc3)c(=O)[nH]c2n(C)c1=S | 99.7%
CCCNC(=O)Nc1ccc2cc3ccc(NC(=O)NCCC)cc3nc2c1 | 100%
O=C1/C=C/[C@@H](O)[C@@H]2C[C@@H](O)C[C@H]2/C=C/CCC[C@H](CCc2ccccc2)O1 | 35.9%
O=C(c1nn(-c2ccccc2)c2c1CC(NCc1ccc(F)cc1)CC2)N1CCCCC1 (stereo not given) | 98.2%
CCOC(=O)c1c(NC(=O)c2cccc(C(F)(F)F)c2)sc2c(CN(C)C)c(O)ccc12 | 70.9%
CN1C(=O)/C(=C\c2c(Cl)cccc2Cl)c2ccccc21 | 96.5%

SMILES | growth
CCOC(=O)c1c2c(n3cccc(F)c13)C(=O)c1ncccc1C2=O | 6.61% (active)
Cn1cc(-c2csc(-c3c[nH]c4ccc(Br)cc34)n2)c2ccnc(Cl)c21 | 67.1%
O=C(Nc1ccccc1)Nc1ncnc2c1ncn2-c1ccc(Cl)cc1 | 79.3%
N#Cc1ccc2c(c1)C(=O)c1c-2n(CCCN)c(=O)c2cc([N+](=O)[O-])ccc12 | -81.5% (active)
O=S(=O)(NCCCNc1nccc(-c2c(-c3ccc(F)c(O)c3)nc3sccn23)n1)c1ccccc1 | 87.7%
Cc1[nH]c(C(=O)Nc2ccccc2OC2CCNCC2)c(Cl)c1Cl | 31.3%
Cc1cn(-c2cc(NC(=O)c3cccc(C#Cc4cccc5[nH]nc(N)c45)c3)cc(C(F)(F)F)c2)cn1 | 66%
Cc1ccc2c(n1)C(=O)C(Br)=C(C1CCCC1)C2=O | 100%
CSc1oc(C)nc1[P+](c1ccccc1)(c1ccccc1)c1ccccc1 | 99%
O=S(=O)(NCCNc1nccc(-c2c(-c3ccc(F)c(O)c3)nc3occn23)n1)c1ccc(Cl)cc1 | 97.1%
Cc1ccccc1/C=C/C(=O)c1cccc(OCCCOc2cccc(C(=O)/C=C/c3ccccc3C)c2)c1 | 106% [3 µM]
Nc1nc2ccccc2c2c1S(=O)(=O)c1ccc(Cl)cc1C2=O | 63%
C#CCOc1ccc2ncnc(Nc3ccc(NC(=O)C=C)cc3)c2c1 | 69.5%
N#Cc1c(-c2ccccc2)[nH]c2ncc(-c3ccccc3)n2c1=O | 88.6%
c1cc2c(ccc3[nH]c(-c4ccc5[nH]ncc5c4)c4c(c32)CCCC4)n1 | 92.2%
COc1ccc(C(=O)/C=C/c2c(C(F)(F)F)nc3ccccn23)cc1OC | 24%
COCCOc1cc2ncnc(N3CCN(c4ncc(S(=O)(=O)N5CCCCC5)cn4)CC3)c2cc1OCCOC | 96.5%
NC(=O)c1c(NC(=O)c2ccc3ccccc3c2)sc2c1CCC(=O)C2 | 94.9%
C#Cc1c2c(c(OC)c3c1OCO3)[C@H]([C@H]1OC(=O)c3c1ccc(OC)c3OC)N(C)CC2 | 94%
CCN(C)S(=O)(=O)Nc1cccc(Nc2ncnc3cc(NC(=O)CCl)ccc23)c1Cl | 73.9%
